SMILES strings stand for the structures. The campaign covered roughly 16,000 compounds. About 5,100 (32%) were called active. Inconclusive results (about 25%) are left out. Some of the results follow. Values without a mark were called inactive. The call rests on the fitted dose curve; in most records, active means well fitted curve in the direction sought with a large enough effect; inconclusive means small, poorly fitted or top-dose-only effect, or effect the other way; inactive means no such curve, though single readings can be large or run the other way.
On the % scale 0 is the no-effect control and ±100 the full control effect.

The target in the assay is Cytochrome P450 3A4 (Homo sapiens) (UniProt P08684). The experiment in a line: Cytochrome panel assay with activity outcomes. Particulars: recombinant CYP, pro-luciferin dealkylation, luminescence, p450-cyp3a4; series mostly up to 57.1 µM.
Sequence of Cytochrome P450 3A4 (Homo sapiens) (P08684 whole entry, looked up): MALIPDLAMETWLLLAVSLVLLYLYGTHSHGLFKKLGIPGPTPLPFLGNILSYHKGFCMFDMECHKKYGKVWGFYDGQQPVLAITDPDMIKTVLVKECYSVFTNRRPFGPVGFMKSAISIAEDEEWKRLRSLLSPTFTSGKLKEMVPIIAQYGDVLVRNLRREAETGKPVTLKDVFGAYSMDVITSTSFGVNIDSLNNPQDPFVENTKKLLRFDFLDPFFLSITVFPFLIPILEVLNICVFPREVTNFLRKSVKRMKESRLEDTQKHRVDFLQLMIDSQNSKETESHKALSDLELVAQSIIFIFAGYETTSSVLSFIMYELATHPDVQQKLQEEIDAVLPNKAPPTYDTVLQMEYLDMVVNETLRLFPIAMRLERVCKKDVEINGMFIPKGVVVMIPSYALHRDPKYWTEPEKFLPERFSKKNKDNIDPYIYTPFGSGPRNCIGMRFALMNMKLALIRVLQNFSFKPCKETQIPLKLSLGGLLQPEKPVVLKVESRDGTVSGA
In the case of `O=S(=O)(C=C(c1ccccc1)c1ccccc1)c1ccccc1`, the AC50 (commonly the midpoint of the concentration-response curve, whichever way the signal moves) was “inactive”.
With `O=C(O)Cc1cc(I)c(Oc2ccc(O)c(I)c2)c(I)c1`, the activity, negative = inhibition was -23.6% [at 25.6 µM].
On to `C[C@]12CC[C@H]3c4ccc(OC[C@H]5CO5)cc4CC[C@H]3[C@H]1CC[C@@H]2O`, for which the activity, negative = inhibition is 11.8% [at 11.4 µM].
With `Cc1cccc(CNc2ncnc3ccc(-c4ccoc4)cc23)c1`, the AC50 was 3.98 µM (active).
Regarding `COc1ccccc1-c1nc(NCc2cccs2)c2ccccc2n1`, the half-maximal activity concentration (AC50) is 12.6 µM (active).
On to `O=C(Nc1ccccc1)N1CCC2(CC1)CCN(C(=O)c1csnn1)CC2`, for which the AC50 result was “inactive”.
For `CC(=O)NCCNc1ncnc2ccc(-c3ccc4c(c3)OCO4)cc12`, the AC50 is 5.01 µM (active).
As to `COc1ccccc1S(=O)(=O)Nc1ccc(-c2nnc3n2CCCCC3)cc1`, the AC50 was 14.1 µM (active).
Turning to `O=C(O)[C@H]1CCCC[C@@H]1c1c2ccc(=O)c(O)c-2oc2c(O)c(O)ccc12`, the activity, negative = inhibition is -5.27% [at 11.4 µM].
Regarding `C=CCn1c(SCC(=O)N2CC(=O)Nc3ccccc32)nc2scc(-c3ccccc3)c2c1=O`, the AC50 is 2.82 µM (active).
With `Cc1ccccc1NS(=O)(=O)c1cc(C(=O)Nc2cccc(N(C)S(C)(=O)=O)c2)ccc1C`, the AC50 is 1 µM (active).
Turning to `O=C(NCc1ccco1)c1ccccc1NS(=O)(=O)c1ccc(Br)s1`, the activity, negative = inhibition was -21% [at 2.29 µM].
As for `N/N=C1/CC(=O)NC(=O)N1`, the activity, negative = inhibition is -21.1% [at 11.4 µM].
Still for that read-out and setting: the result for `NS(=O)(=O)c1cc(C(=O)O)c(Cl)c([N+](=O)[O-])c1Cl` reads -5.24% [at 11.4 µM].
In the case of `N[C@@H](CSCc1ccccc1)C(=O)O`, the activity, negative = inhibition is -6.14% [at 11.4 µM].
Same read-out and setting: the result for `Cn1c(=O)n2n(c1=O)[C@H]1[C@H](O)[C@H]3O[C@@H]3/C(=N/OCc3ccccc3)[C@@H]1CC2` reads -26.2% [at 11.4 µM].
Regarding `O=C1[C@@H]2[C@H]3[C@H](O)[C@H](O)C/C(=N/OCc4ccccc4)[C@@H]3CC[C@H]2C(=O)N1c1ccc(F)cc1F`, the activity, negative = inhibition is -19.6% [at 11.4 µM].
As for `S=C(Nc1ccccc1)Nc1ccc(OCc2ccccc2)cc1`, the AC50 entry is “inactive”.
In the case of `C#CCCCO/N=C1/[C@H]2O[C@@H]2[C@@H](O)[C@H]2[C@H]1CCn1c(=O)n(C)c(=O)n12`, the activity, negative = inhibition is -24.7% [at 11.4 µM].
For the compound `c1cc(NNc2cccc(-c3nn[nH]n3)c2)cc(-c2nn[nH]n2)c1`, the activity, negative = inhibition was -11.1% [at 11.4 µM].
Regarding `CC1(C)S[C@@H]2[C@H](NC(=O)[C@@H](N)c3ccccc3)C(=O)N2[C@H]1C(=O)O[C@H]1OC(=O)c2ccccc21`, the AC50 is 1.58 µM (active).
In the case of `Cn1cc(-c2nc3cnc(Oc4ccccc4)nc3n(Cc3cccs3)c2=O)c2ccccc21`, the AC50 result is “inactive”.
The same measure, in the same setting: the result for `Fc1ccc(Cn2c(SCc3ccc(F)c(F)c3)nnc2C(F)(F)F)cc1` reads 15.8 µM (active); that for `COCCn1c(=O)cnc2cnc(Nc3ccccc3)nc21`, “inactive”.
For the compound `NS(=O)(=O)c1ccc(NCc2nc3ccccc3[nH]2)cc1`, the activity, negative = inhibition is -19.2% [at 11.4 µM].
Turning to `O=C(c1cc(C(F)(F)F)cc(C(F)(F)F)c1)N1CCC[C@@]2(CCN(Cc3ccccc3)C2)C1`, the AC50 is 5.01 µM (active).
Still for that read-out and setting: the result for `CCCOc1ccccc1-c1nc2n[nH]nc2c(=O)[nH]1` reads “inactive”.
Turning to `CC(C)CO/N=C1/C[C@@H](O)[C@@H](O)[C@@H]2[C@H]3C(=O)N(c4ccc(F)cc4F)C(=O)[C@@H]3CC[C@H]12`, the activity, negative = inhibition is -8.15% [at 11.4 µM].
Regarding `COC(=O)[C@@]1(Cc2ccccc2)[C@H]2c3cc(C(=O)N4CCCC4)n(Cc4ccc(S(C)(=O)=O)cc4)c3C[C@H]2CN1C(=O)c1ccccc1`, the AC50 is 3.16 µM (active).
Regarding `CCCc1cc2c(n1Cc1cc(F)cc(F)c1)C(C)C1CN(C(=O)c3ccccc3)C(C)(C(=O)OC)C21` (configuration not stated), the AC50 is 3.16 µM (active).
Still for that read-out and setting: the result for `Cc1noc(C)c1-c1nccc(NC2CC2)n1` reads 2.51 µM (active).
The same measure, in the same setting: the result for `OCc1ccc(-c2nn(Cc3ccccc3)c3ccccc23)o1` reads 12.6 µM (active); that for `CS(=O)(=O)N1N=C(c2ccc(Br)cc2)CC1c1ccc2c(c1)OCO2` (configuration not stated), 1.78 µM (active).
As to `CCC(=O)NC(Nc1sc2c(c1C(=O)OC)CCCC2)(C(F)(F)F)C(F)(F)F`, the activity, negative = inhibition was -7.25% [at 2.29 µM].
With `CC[C@@H]1CC(=O)N(SC[C@H](N)C(=O)O)C1=O`, the activity, negative = inhibition was -4.06% [at 11.4 µM].
Consider `Cc1ccc(NC(=O)c2nnn(-c3cc(C)cc(C)c3)c2N)cc1`, for which the activity, negative = inhibition is 5.32% [at 2.29 µM].
As for `c1ccc(Nc2ncnc3ccc(-c4cccnc4)cc23)cc1`, the AC50 is 2.51 µM (active).
Still for that read-out and setting: the result for `COc1ccccc1-c1cc(Nc2ccn[nH]2)ncn1` reads 3.98 µM (active); that for `CS(=O)(=O)N1CCC2(CCN(c3ccncc3)CC2)CC1`, “inactive”; that for `Cc1cnc(CNc2ncncc2-c2ccc(C(=O)N(C)C)cc2)cn1`, 12.6 µM (active).
Consider `O=C(C1CCN(S(=O)(=O)N2CCOCC2)CC1)N1CCN(c2ccccc2)CC1`, for which the AC50 result was “inactive”.
For `CCn1c(-c2ccc(N(C)C)cc2)nc2ccccc21`, the half-maximal activity concentration (AC50) is 10 µM (active).
Take `Cc1ccc2c(c1)N(CC(=O)NCc1cccs1)C(=O)C(C)O2` (configuration not stated): the activity, negative = inhibition was -21.8% [at 2.29 µM].
Take `CCCC(=O)NNC(=O)Nc1ccccc1`: the activity, negative = inhibition was -11.8% [at 2.29 µM].
The same measure, in the same setting: the result for `COC(=O)[C@H](C)NC(=O)C/C=C\[C@@H](C)[C@H]1C=C[C@H](O)[C@@H](CO)O1` reads -25.2% [at 11.4 µM].
As to `Cc1ccc(NC(=O)C(C)N2C(=O)C3C4CC(C(Br)C4Br)C3C2=O)cc1` (configuration not stated), the AC50 is 5.62 µM (active).
Take `Cc1c(-n2cc(C(=O)c3cc(Cl)ccc3O)cc(C#N)c2=O)c(=O)n(-c2ccccc2)n1C`: the AC50 entry was “inactive”.
The same measure, in the same setting: the result for `CN(C)Cc1ccccc1-c1ccc2ncnc(N3CCOCC3)c2c1` reads 20 µM (active); that for `CC(C)(C)n1nnnc1C(c1cccnc1)N(Cc1ccccc1)Cc1ccco1` (configuration not stated), 0.794 µM (active).
On the same count and under the same terms, the result for `Cn1c(-c2ccc3c(c2)OCO3)cc(=O)c2ccccc21` reads 10 µM (active).
The same measure, in the same setting: the result for `O=C(COc1ccc([N+](=O)[O-])cc1)NCc1ccccc1` reads “inactive”.
With `CCCC(=O)NCCc1c2n(c3ccc(OC)cc13)Cc1ccccc1-2`, the AC50 is 2.51 µM (active).
With `CCc1nnc(NC(=O)CCC(=O)NCc2ccccc2OC)s1`, the AC50 entry was “inactive”.
In the case of `COc1ccc(O)c(/C=N/NC(=O)CSc2nnc(C)n2-c2ccccc2)c1`, the AC50 is 7.94 µM (active).
For `Nc1nnc(CC(=O)N/N=C/c2cccc([N+](=O)[O-])c2)s1`, the AC50 is 28.2 µM (active).
On the same count and under the same terms, the result for `O=c1c(-c2nnc(SCc3ccc(Cl)c(Cl)c3)o2)cccn1Cc1ccccc1` reads 20 µM (active); that for `Nc1nc(Nc2ccccc2)nc2c1ncn2[C@@H]1O[C@@H](CO)[C@H](O)[C@H]1O`, “inactive”.
For the compound `CC1(C)O[C@H]2[C@@H](c3[nH]nc4c(=O)[nH]c(=O)[nH]c34)OC[C@H]2O1`, the activity, negative = inhibition is -0.0029% [at 11.4 µM].
On the same count and under the same terms, the result for `CN(CCO)Cc1ncccc1O` reads -9.73% [at 11.4 µM].
Take `Cc1onc(-c2c(F)cccc2Cl)c1C(=O)N[C@H]1C(=O)N2[C@H]1SC(C)(C)[C@H]2C(=O)O`: the activity, negative = inhibition is -12.4% [at 25.6 µM].
On to `COc1ccc2[nH]c(=O)c(NC(N)=S)nc2c1`, for which the AC50 result is “inactive”.
Regarding `COc1ccc(C(=O)N2CCC[C@@]3(CCN(Cc4cc(C(F)(F)F)cc(C(F)(F)F)c4)C3)C2)cc1`, the AC50 is 3.16 µM (active).
For `CCC(C)NC(=O)c1ccccc1NC(=O)Nc1ccccc1` (configuration not stated), the AC50 result was “inactive”.
As to `CO/N=C(\C(=O)N[C@@H]1C(=O)N2C(C(=O)O)=C(COC(C)=O)CS[C@@H]12)c1csc(N)n1`, the AC50 result was “inactive”.
In the case of `CCS(=O)(=O)c1ccc2c(c1)N(S(C)(=O)=O)CC(C(=O)NCCOC)O2` (configuration not stated), the AC50 result is “inactive”.
In the case of `CCN(CC)C(=O)CSc1nnc(-c2ccncc2)n1N`, the AC50 result is “inactive”.
On the same count and under the same terms, the result for `O=C(NC(=S)Nc1cccc(Cl)c1N1CCCC1)c1ccc(-c2cccc([N+](=O)[O-])c2)o1` reads 4.47 µM (active).
Same read-out and setting: the result for `CC(C)C(NS(=O)(=O)c1cccc2nsnc12)C(=O)N1CCc2ccccc2C1` (configuration not stated) reads 7.08 µM (active); that for `C#CCCCO/N=C1/C[C@@H](O)[C@@H](O)[C@@H]2[C@@H]3C(=O)N(Cc4ccccc4)C(=O)[C@H]3CC[C@H]12`, 3.98 µM (active).
As for `O=C(NC1CCCCC1)C1CC=CCC1C(=O)OCC(Cl)=C(Cl)Cl` (configuration not stated), the AC50 was 7.94 µM (active).
On the same count and under the same terms, the result for `CN(Cc1ccco1)c1cc(-c2ccc3c(c2)OCO3)ncn1` reads 3.98 µM (active); that for `Cc1c(NC(C)C)c(=O)n(-c2ccccc2)n1C`, “inactive”; that for `CC(Sc1nc(-c2ccccc2)cc(C(F)(F)F)n1)C(=O)N1CCCCC1` (configuration not stated), 7.08 µM (active).
Still for that read-out and setting: the result for `O=C(c1ccccc1)c1ccc2n1CC[C@H]2C(=O)O` reads “inactive”; that for `O=C(O)/C=C/c1cn(-c2ncc(C(F)(F)F)cc2Cl)c2ccccc12`, “inactive”.
Still for that read-out and setting: the result for `Cc1ccc(CS(=O)(=O)CCC(=O)NCCCN2CCCC2)cc1` reads 28.2 µM (active); that for `O=C(c1cnccn1)N1CCC2(CC1)CN(Cc1cc(C(F)(F)F)cc(C(F)(F)F)c1)C2`, “inactive”; that for `Cc1cccc(NC(=S)N2CCC(N(C)CC3CCCO3)CC2)c1C` (configuration not stated), “inactive”.
Turning to `Cc1ccc2c(c1)nnn2C1CCN(S(=O)(=O)c2ccc(C(=O)N3C(C)CCCC3C)cc2)CC1` (configuration not stated), the AC50 was 1.41 µM (active).
On the same count and under the same terms, the result for `CCn1c2ccccc2c2cc(NC(=O)CSc3nnc(-c4ccc(OC)c(OC)c4)n3N)ccc21` reads 1 µM (active).
Regarding `CCN(CC)c1cc(C)c2cc(NC(=O)CNC(C)=O)ccc2n1`, the activity, negative = inhibition is -3.72% [at 11.4 µM].
Consider `COc1cccc(C(=O)n2c(SC)nc3cc4c(cc32)OCCO4)c1`, for which the AC50 result was “inactive”.
On the same count and under the same terms, the result for `CCCCCCCCN1C(=O)N(C)C(N(O)C(=O)NC)C1(C)C` (configuration not stated) reads 6.31 µM (active); that for `COc1cc([C@H](O)C(=O)O)ccc1O`, “inactive”.
For the compound `CN1CCN(C(c2ccccc2)c2ccccc2)CC1`, the activity, negative = inhibition was 0.509% [at 25.6 µM].
For `CC(=O)c1cccc(NS(=O)(=O)c2ccc(N/C=C\C(=O)c3ccc(F)cc3)cc2)c1`, the AC50 was 0.708 µM (active).
For the compound `CC(C)=CCC/C(C)=C/CO/N=C1/C[C@@H](O)[C@@H](O)[C@@H]2[C@@H]3C(=O)N(C(C)(C)C)C(=O)[C@H]3CC[C@@H]12`, the activity, negative = inhibition is -26.7% [at 11.4 µM].

Values taken from PubChem BioAssay AID1851 (National Center for Advancing Translational Sciences (NCATS), 2009).
